LYPLA1 counter – LYPLA1 (human) inhibition in PME1 counter-screen | recombinant LYPLA1, FP-Rh probe fluorescence polarization | inhibition, % at 5.9 µM | hit rate 0.16% among 320,000 | AID 2174;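 active = inhibition above the mean of all tested compounds plus 3 SD, set per campaign, cut at about 14% in these data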;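 also: inhibitors block serine hydrolase probe labeling of LYPLA1 so polarization falls; 0% = enzyme with DMSO and 100% = wells lacking LYPLA1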
PAD4 FP inh – blocks human protein arginine deiminase 4 | recombinant PAD4, RCA probe fluorescence polarization | inhibition, % at 6.36 µM | hit rate 0.41% among 330,000 | AID 485272;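 active = percent inhibition above a cutoff equal to the mean of all tested compounds plus 3 SD, cut at about 15% in these data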;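 also: 0% = PAD4 with RCA probe and DMSO and 100% = probe without PAD4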
GSTO1 counter – blocks human GSTO1 in RBBP9 counter-screen; P78417; recombinant GSTO1, activity-based probe fluorescence polarization; inhibition, % at 5.96 µM; hit rate 1.1% among 300,000; AID 1974;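 active = inhibition above the campaign mean inhibition plus 3 SD, cut at about 35% in these data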;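 also: 0% = GSTO1-1 with DMSO and 100% = wells lacking GSTO1-1 enzyme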
Target sequence (P78417 whole entry, looked up): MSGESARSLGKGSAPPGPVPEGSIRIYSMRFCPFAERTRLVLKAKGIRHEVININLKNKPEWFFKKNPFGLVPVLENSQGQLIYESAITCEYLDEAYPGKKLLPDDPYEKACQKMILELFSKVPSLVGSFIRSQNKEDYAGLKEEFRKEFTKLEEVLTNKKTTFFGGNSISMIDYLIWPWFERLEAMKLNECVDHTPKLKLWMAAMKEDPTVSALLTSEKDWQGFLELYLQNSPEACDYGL
PME-1 inh – PME-1 (human) inhibition; Q9Y570; recombinant PME-1, FP-Rh probe fluorescence polarization; inhibition, % at 5.9 µM; hit rate 0.53% among 320,000; AID 2130;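 active = inhibition above the campaign mean of all compounds plus 3 SD, cut at about 26% in these data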;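 also: competitive labeling of PME-1 active site by serine hydrolase directed probe; 0% = PME-1 with DMSO and 100% = wells lacking PME-1 enzyme; inhibitors block probe labeling so polarization falls and inhibition rises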
LYPLA2 inh – blocks human lysophospholipase 2, a PME1 counter-screen; O95372; hit rate 0.38% among 320,000; recombinant LYPLA2, FP-Rh probe fluorescence polarization; inhibition, % at 5.9 µM; AID 2177;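 active = inhibition above the screen-wide mean plus 3 SD, limit set per campaign, cut at about 26% in these data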;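 also: 0% = LYPLA2 with DMSO and 100% = wells lacking LYPLA2 enzyme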
Fam108B inh – blocks mouse Fam108B hydrolase in RBBP9 counter-screen; recombinant Fam108B, FP-Rh probe fluorescence polarization; inhibition, % at 9.51 µM; hit rate 0.33% among 300,000; AID 1947;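 active = inhibition above the screen mean inhibition plus 3 SD, computed separately per campaign, cut at about 18% in these data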;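 also: inhibitors lower polarization as less probe binds the enzyme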
The depositor's hits bear a star; . = no result given. An excerpt weighted towards active compounds, which were near 1.8% of everything screened.

SMILES	LYPLA1 counter	PAD4 FP inh	GSTO1 counter	PME-1 inh	LYPLA2 inh	Fam108B inh
CN1C(=O)/C(=C/c2cccn2-c2ccc3ccccc3c2)C(=O)NC1=S	-6	-10	55*	2	1	11
Cc1ccc(S(=O)(=O)N2CCCCC2)cc1NC(=O)CN1CC=C(c2ccccc2)CC1	-1	3	-1	75*	-8	0
CCCNC(=O)c1c(N)n(CC2CCCO2)c2nc3ccccc3nc12 (configuration not stated)	2	-19	35*	12	5	3
O=C(COc1ccc(Cl)cc1)N1CCN(C2CCCC2)CC1	1	5	-1	-4	9	3
c1ccc(NC2=NCCS2)cc1	-1	-3	-6	-10	1	-8
COc1ccc(N2C(=O)NC(=O)/C(=C\c3ccc([N+](=O)[O-])s3)C2=O)cc1	-6	-44	32	-5	-3	16
COC(=O)C(O)(c1c[nH]c2ccccc12)C(F)(F)F (configuration not stated)	3	-3	-6	-4	1	1
Oc1ccc(/C=N/NP(=S)(c2ccccc2)c2ccccc2)c(O)c1O	-9	1	37*	28*	-5	-3
CN(C)[C@@H]1C(=O)C(C(N)=O)=C(O)[C@@]2(O)C(=O)C3=C(O)c4c(O)ccc(Cl)c4[C@@](C)(O)[C@H]3C[C@@H]12	2	-4	45*	1	12	-1
O=C1C2CCN(CC2)C1Cc1ccc(OCc2ccccc2)cc1 (configuration not stated)	1	6	6	0	4	-4
COc1cc2c(cc1OC)C(C(=O)NC(C)C)C1CCCCN1C2=O (configuration not stated)	0	-3	-3	-5	-4	-2
COc1cccc(OC)c1C1=NCC(=O)Nc2c1oc1ccc(Br)cc21	-2	-2	1	45*	-6	-6
O=S(=O)(c1ccc(Cl)cc1)N1CC1c1ccccc1 (configuration not stated)	0	0	35*	-3	3	-1
O=C1NC(=S)NC(=O)C1=Cc1ccc2c(c1)CCN2CCCCl	-5	2	51*	2	-5	3
O=C(Nc1ccc2ccccc2c1)c1nn(C23CC4CC(CC(C4)C2)C3)cc1Br	-8	-4	-2	-14	-10	-7
COc1ccccc1N1C(=O)NC(=O)/C(=C/c2ccc([N+](=O)[O-])s2)C1=O	2	-6	42*	-1	1	25*
CCOc1cc2c(cc1OCC)-n1cccc1C(c1cccc(OCC)c1O)NC2 (configuration not stated)	1	2	1	-8	-2	-2
CCN(CC)c1ccc(/C=C/[N+](=O)[O-])cc1	2	3	36*	-4	5	4
O=C1CN=C(c2ccccc2)c2oc3ccc(Br)cc3c2N1	-4	2	-6	-3	3	-1
CCCN1CCCC(C(=O)c2cc(C)c(OC)c(C)c2)C1 (configuration not stated)	1	4	-3	7	4	0
CC(=O)c1cn(Cc2ccccc2C#N)c2ccccc12	0	1	7	3	1	3
COc1ccc(N2C(=O)NC(=O)/C(=C/c3ccc([N+](=O)[O-])s3)C2=O)cc1	-9	-9	30	-5	-9	10
O=C(CF)NC(Nc1cccc2cccnc12)C(Cl)(Cl)Cl (configuration not stated)	-2	-1	12	36*	6	3
Cc1ccsc1C(=O)C1CCCN(Cc2cnc(N3CCCC3)s2)C1 (configuration not stated)	0	-1	3	3	5	2
C/C=C1\CN2[C@H]3C[C@@]45c6ccccc6N(C)[C@H]4[C@@H]2CC1C3[C@H]5O (some centres not stated)	-1	0	6	-4	2	-3
NP(=O)(OCC(F)(F)F)Oc1ccc(Cl)cc1 (configuration not stated)	2	3	4	28*	1	4
Nc1c(C(=O)NCc2ccco2)c2nc3ccccc3nc2n1Cc1ccccc1	-3	-4	-2	6	-3	-2

Screening results deposited in PubChem by The Scripps Research Institute Molecular Screening Center.
